PubChem BioAssay AID651821 (The Scripps Research Institute Molecular Screening Center, 2012)
Out of some 370,000 compounds screened, about 4,700 (1.3%) were called active. This is one part of a sample in which actives are shown more often than they occur.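 How the source made its calls: active means inhibition above the plate cutoff, the mean of all test compounds on that plate plus 3 SD (cut at about 35% in these data); inactive means the rest.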

Assay: small molecules binding CAG repeat RNA – biochemical, fluorescence, primary screen (AID 651821);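 further: 0% = DMSO alone and 100% = 100 µM mitoxantrone as full dye displacement; higher means more dye released from RNA so lower well fluorescence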
Conditions: r(CAG) RNA repeat, TO-PRO-1 dye displacement fluorescence; at 3 µM; hits give high values

inhibition, active:
Cc1cc(C)c(C#N)c(SCc2[nH]nc3c2C(c2ccccc2)C(C#N)=C(N)O3)n1 (configuration not stated) 38.2%
Oc1c(Cl)cc(Cl)c(Cl)c1Cc1c(O)c(Cl)cc(Cl)c1Cl 94%
O=C(N/N=C/c1cccnc1)c1cc2ccccc2cc1O 46.1%
Cc1ccc(NC(=O)Nc2nnc(-c3ccncc3)s2)cc1 56.5%
CSc1nnc(NC(=O)c2nc(S(=O)(=O)Cc3ccc(C)cc3)ncc2Cl)s1 42.9%
CCN(CC)C(=O)CSC(Nc1cccc(F)c1)=C(C#N)C#N 56.7%
CC(C(=O)Nc1ccc(O)c(C(=O)O)c1)N1C(=O)/C(=C/c2cccs2)SC1=S (configuration not stated) 87.5%
COc1cccc(/C=N/Nc2ccc(S(=O)(=O)Nc3ccccc3C(=O)O)cc2[N+](=O)[O-])c1O 93.8%
COc1ccc(Br)cc1/C=N/Nc1ccc(S(=O)(=O)Nc2ccccc2C(=O)O)cc1[N+](=O)[O-] 70.1%
O=C(O)c1ccc(N/N=C/c2cn(-c3ccccc3)nc2-c2cccs2)cc1 70.5%
Nc1[nH]c(=S)nc2nc(-c3ccccc3)c(-c3ccccc3)nc12 41.4%
NNc1cccc(C=Cc2ccccc2)cc1=O 40.1%
COc1ccc(-c2cc3ccc(OCc4nn[nH]n4)cc3oc2=O)cc1 44.7%
CCCc1cc(=O)[nH]c(SCC(=O)Nc2sc3c(c2C#N)CCCC3)n1 40.9%
Fc1cccc(Cc2c(-c3cccc(Cl)c3)nc3ccc(Br)cn23)c1 48.3%
CCc1nnc(NS(=O)(=O)c2ccc(NC(=O)c3cccc(OC(F)(F)C(F)F)c3)cc2)s1 72.6%

inhibition, inactive:
O=C(NC(Cc1c[nH]c2ccccc12)C(=O)O)/C(=C/c1ccco1)NC(=O)c1ccccc1 (configuration not stated) 20.3%
COC(=O)c1cccc(N(C(=O)c2ccco2)C(C(=O)NC2CCCC2)c2ccco2)c1 (configuration not stated) -6.24%
CC1CCCCN1S(=O)(=O)c1ccc(S(=O)(=O)N(CC(=O)Nc2ccccc2)Cc2cccs2)cc1 (configuration not stated) 2.51%
CCOC(=O)C1=C(O)/C(=C/c2cc(C)n(-c3ccccc3)c2C)N=C1C 8.38%
COc1ccc2c(C)c(CCC(=O)NC3CC3)c(=O)oc2c1C -3.01%
COc1ccc(-c2cc(=O)oc3cc(OCC(=O)N(C)C4CCS(=O)(=O)C4)ccc23)cc1 (configuration not stated) -1.96%
CC(=O)N1CCC(C(=O)Nc2nc(-c3ccccc3)ns2)CC1 6.24%
COC(=O)[C@]12C[C@H](CC(=O)NCc3ccccc3)C(=O)N(CCC3=CCCCC3)C1=C[C@H](C(C)C)O[C@@H]2C1CC1 3.49%
CC(=O)O[C@H]1CC[C@@]2(C)[C@@H](CC[C@@H]3[C@@H]2CC[C@]2(C)[C@@H](C(C)(C)O)C[C@@H]32)C1 5.36%
Cc1ccccc1NC(=O)Cn1nnc(-c2ccccc2F)n1 0.27%
COc1ccc(OC)c(S(=O)(=O)Nc2ccccc2F)c1 -3.01%
CCOC(=O)c1c(C)nn(-c2ncccc2NC(=O)CCC(=O)O)c1C 3.15%
CCOC(=O)C1=CC[C@@H](c2ccccc2)N(S(=O)(=O)c2ccc(C)cc2)[C@H]1c1ccc(CC)cc1 2.92%
CCOC(=O)[C@]12CCCCC/C=C\1N(Cc1ccc(OC)cc1)C(=O)[C@H]2CC(=O)NCCCN1CCCC1=O 0.52%
CCC(CO)Nc1cccc2c1S(=O)(=O)N(Cc1cn(Cc3ccccc3C(F)(F)F)nn1)Cc1ccccc1O2 (configuration not stated) 7.47%
COc1cc(=O)[nH]c(=O)n1C(=O)Cc1ccccc1 5.86%
COc1cc(NC(=O)C2=CC(c3ccco3)=NS(=O)(=O)N2C)cc(OC)c1OC 1.85%
Cn1c(CNc2nc(-c3ccccc3)cs2)nnc1SCC(=O)c1ccccc1 8.83%
FC(F)(F)c1cccc(Cn2ccc3ccc(-c4ccc5ccn(Cc6ccccc6)c5c4)cc32)c1 11%
COc1ccc(NC(=O)CSc2nnnn2-c2cccc(OC)c2)cc1 1.33%
Cc1cc(NS(=O)(=O)c2ccc(NC(=O)c3cccc(OC(F)F)c3)cc2)nc(C)n1 4.48%
COc1ccc(S[C@]2(C(=O)N(C)C)CC(=O)N(c3ccc(OC)cc3)[C@@H]2c2ccc(OC)cc2)cc1 2.57%
CCc1ccc(C2=CC(=O)CC(C)(C)C2=O)cc1 3.63%
Cc1cc(C)nc(NS(=O)(=O)c2ccc(N/C=C\C(=O)c3cccs3)cc2)n1 10.2%
O=S(=O)(Nc1ccc2ccccc2c1)N1CCCCC1 4.05%
Cc1nnc(SCC(=O)NCc2cccs2)[nH]c1=O 1.73%
NS(=O)(=O)c1ccc(CNC(=S)NC(=O)c2ccco2)cc1 0.4%
Cn1cc(S(=O)(=O)Nc2ccc(Cl)cc2Cl)c(=O)n(C)c1=O 1.76%
CC(OC(=O)c1ccccc1N1C(=O)C2C3CCC(C3)C2C1=O)C(=O)c1ccccc1 (configuration not stated) -4.3%
Cc1[nH]c2ccccc2c1CC(=O)Nc1ccc(Nc2cccnc2)c(-c2cccc(Cl)c2)c1 14.1%
C[C@@H]1ON(C)[C@H]2C[C@H]3c4cc(N5CCOCC5)ccc4CCN3C[C@@H]12 0.67%
CN(Cc1ccccc1)CC(O)COc1ccc(CNCc2cc3ccccc3s2)cc1 (configuration not stated) -2.3%
COC1=C[C@H](C(=O)NCCNC(C)=O)[C@H](C)[C@@H](c2ccccc2)CC1=O 7.1%
COc1ccc(NS(=O)(=O)c2ccc(C(=O)Nc3c(C)n(C)n(-c4ccccc4)c3=O)cc2)cc1 10.7%
O=C(NNC(=S)NCCCN1CCOCC1)c1ccncc1 -0.42%
O=C(Nc1nc2ccc(Cl)cc2s1)c1cc(-c2ccc(Cl)cc2)nc2ccccc12 7.74%
COCC(=O)Nc1cc(C(=O)OC)cc(C(=O)OC)c1 -0.01%
O=C(/C=C/c1cn(-c2ccccc2)nc1-c1ccc2c(c1)OCCO2)NCCCN1CCOCC1 -0.21%
CSc1nsc(SCC(=O)Nc2cc(C(=O)O)ccc2C)n1 7.69%
c1ccc(Cc2c(-c3ccco3)nc3c4ccccc4ccn23)cc1 13.8%
COc1ccc(Cl)cc1C=CC=Nc1ccc(S(N)(=O)=O)cc1 14.6%
Cc1ccccc1C(=O)N[C@H](C(=O)N1CCC[C@H]1C(=O)NCc1ccccc1)C(C)C 0.37%
COc1ccc(-n2c(SCC(=O)Nc3ccc(C)c(Cl)c3)nc3ccccc3c2=O)cc1 16.1%
COC(=O)C1=C(C)N(Cc2cccc(C(F)(F)F)c2)C(=NCc2ccccc2)NC1c1ccc(Cl)cc1 (configuration not stated) 6.45%
CC(=O)Oc1ccc(N(C(C)=O)S(=O)(=O)c2ccc3ccccc3c2)cc1Br 2.18%
Cc1cc(OC(=O)NCCc2ccc(F)cc2)ccc1F 1.32%
CC1(C(=O)NS(=O)(=O)c2ccc(C#N)cc2)CCN1C(=O)CC1CCCC1 (configuration not stated) 1.94%
CCn1c2ccccc2c2cc(NC(=O)CSc3nnc(-c4ccccc4)n3-c3ccc(C)cc3)ccc21 11.4%
O=S1(=O)c2ccc(Br)cc2-n2nncc2CN1Cc1cccc(Cl)c1 7.4%
COCCCNC(=O)C[C@H]1C[C@@]2(C(=O)OC)C(=C[C@H](C(C)(C)C)O[C@@H]2C)N(Cc2ccc(Cl)cc2Cl)C1=O 1.45%
COC(=O)C1[C@H]2SC(C)(C)C(C(=O)OC)N2C(=O)N1Cc1nc2ccccc2s1 (some centres not stated) -2.88%
COc1ccccc1CCNC(=O)C1CCN(c2nc(C)cc(C)n2)CC1 -2.28%
CCOC(=O)c1c(NC(=O)CN2C(=O)NC3(CCC(C)CC3)C2=O)sc(C)c1CC (configuration not stated) -14%
O=C(N[C@H](C(=O)N1CCC[C@H]1C(=O)NCCc1ccccc1Cl)c1ccccc1)c1ccccc1 3.45%
O=C(c1ccncc1)N1CC[C@H]2[C@H](CCCN2Cc2ccc(F)cc2)C1 -0.17%
COc1cccc(CNC(=O)[C@H]2CCCN2C(=O)[C@H]2CCCN2C(=O)c2ccc(F)cc2)c1 0.66%
COC(=O)C1=C(C)N(Cc2ccccc2C(F)(F)F)C(=NCc2ccc(C(F)(F)F)cc2)NC1c1ccc(F)cc1 (configuration not stated) 1.68%
COCCNC(=S)Nc1cc(S(=O)(=O)N2CCOCC2)ccc1N1CCCCC1 1.62%
Nc1[nH]c(C(=O)c2ccccc2)c(-c2ccc(Cl)cc2Cl)c1C(=O)c1ccccc1 5.66%
Cc1ccc(NC(=O)C(c2ccccc2)N2CCN(C(=O)c3ccco3)CC2)cc1 (configuration not stated) 4.43%
O=C(CN1CCCc2ccccc21)NCc1ccc(F)cc1 5.24%
Cc1c(CC(=O)NCC(=O)NCC(=O)O)c(=O)oc2cc3oc4c(c3cc12)CCCC4 11.3%
O=C(COC(=O)/C=C/c1cccc(Cl)c1)NCc1cccs1 -1.04%
Cc1ccc(N)cc1CN1CCN(c2ncc(Cc3ccccc3)cn2)CC1 3.17%
CCn1c(SCC(=O)N/N=C/c2ccccc2OCC(=O)O)nnc1-c1ccc(C(C)(C)C)cc1 18.1%
COC(=O)c1cccc(Cn2ccc3ccc(-c4ccc5ccn(C(=O)c6ccccc6C)c5c4)cc32)c1 10.1%
